Data: PubChem BioAssay (NCI)
Compounds without any hit were thinned out: in the full panel of roughly 83,000, 20% have a hit.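 Each cell line was grown in a 96-well plate and treated with one concentration of compound for 48 hours. Values below 10 were considered active.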 Values without a mark were called inactive. Active and inactive are the calls of the source.

Tested on: NCI-H460 lung
Test: NCI-60 one-dose screen, 48 h (100 = growth as untreated, 0 = no growth, -100 = all killed)
Settings: 10 µM unless noted
Method: Growth inhibition of the NCI-H460 human Non-Small Cell Lung tumor cell line is measured as a screen for anti-cancer activity. Cells are grown in 96 well plates and exposed to the test compound for 48 hours. Compounds are tested at a single concentration, which is 10^-5 M for most compounds. The reported endpoint is percent growth (GI% or GIPRCNT), where numbers from 0 - 100% represent growth inhibition, and numbers from -100% - 0 represent cell death. For example, a value of 40 represents 60% growth inhibition. A value of 0 means no net growth occurred over the course of the experiment. A value of -40 indicates 40% of cells at the beginning of the experiment died by the end of the experiment. A value of -100 means all cells are dead at the end of the experiment.
NCI-60 Human Tumor Cell Lines Screen was performed using the standard one-dose NCI protocol, which is described in more detail at https://dtp.cancer.gov/discovery_development/nci-60/default.htm.
Compounds with GIPRCNT values below 10 were considered active. Activity score was based on GIPRCNT using the following formula: […]
Score is 0 for GIPRCNT values of 100 or above, 50 for GIPRCNT values of 0, and 100 for GIPRCNT values of -100.

Compound | growth
C=CCn1c(SCC(=O)Nc2cccc(C(=O)/C=C/c3cc(OC)c(OC)c(OC)c3)c2)nc2ccccc2c1=O | 16.8%
CC[C@H](C)[C@H]1NC(=O)[C@@H]([C@H](O)C(C)C)NC(=O)[C@@H](C)N(C)C(=O)[C@H](C)N(C)C(=O)[C@H](CC(C)C)NC(=O)[C@H](CC(C)C)N(C)C(=O)[C@H](C)N(C)C1=O | 1.46% (active)
Nc1n[nH]c2cccc(C#Cc3cccc(NC(=O)c4cccc(OC(F)(F)F)c4)c3)c12 | 58.1%
CC1OC(O[C@@H]2[C@H](O)C(CO)OC(O[C@H]3COC(O[C@H]4CC[C@]5(C)[C@H]6CC[C@]78OC[C@@]9(CCC(C)(C)C[C@H]97)[C@H](O)C[C@@]8(C)[C@]6(C)CC[C@H]5C4(C)C)[C@@H](OC4OC(CO)[C@@H](O)[C@@H](O)[C@@H]4O)[C@@H]3O)[C@H]2OC2OC[C@@H](O)[C@@H](O)[C@@H]2O)[C@@H](O)[C@@H](O)[C@H]1O (stereo not given in full) | -65.2% (active)
COc1ccc(C(=O)c2c(N)c(C#N)cn2-c2cccc(OC)c2)cc1 | 27.8%
O=C1C[C@@H](c2ccccc2)Oc2c(Cc3ccccc3O)c(O)c(Cc3cc(Cc4cc(Cc5ccccc5O)ccc4O)ccc3O)c(O)c21 | 104%
COc1ccc(-c2nn(-c3ccccc3)cc2/C=C/C(=O)c2ccc(NC(=O)CCCCCCC(=O)NO)cc2)cc1 | 108%
COc1cc2c3c(n(CCCNC4CCCCC4)c(=O)c2cc1OC)-c1cc2c(cc1C3=O)OCO2 | -80.1% (active)
Cc1cc(Cl)cc(NS(=O)(=O)c2ccc(-c3cnc(C4CC4)o3)cc2)c1 | 16.2%
O=C(Cn1cc(CN2C(=O)c3ccc([N+](=O)[O-])cc3C2=O)nn1)Nc1ccc(F)cc1Cl | 106%
CN1C(=O)N(C)C2Nn3c(s/c(=C\c4ccccn4)c3=O)=NC21 (stereo not given) | 110%
COc1ccc(-c2oc3cc(O)cc(O)c3c(=O)c2OC)cc1O | 8.84% (active)
C=C1C(=O)O[C@@H]2C[C@@H](C)/C=C\C(=O)[C@](C)(OC(C)=O)C[C@H](OC(=O)/C(C)=C\C)[C@@H]12 | 20%
Cc1cn(-c2cc(NC(=O)c3cncc(C#Cc4cnc5ccc(O[C@@H]6CCOC6)nn45)c3)cc(C(F)(F)F)c2)cn1 | -76.9% (active)
CNC(=O)c1c(NC(=O)c2ccc(F)cc2F)sc2c1CCC(=O)C2 | 1.92% (active)
O=S(=O)(Nc1ccc(-c2nc(-c3cccc(O)c3)c(-c3ccnc(Br)c3)[nH]2)cc1)c1ccccc1 | 19.7%
COc1ccc(NC(=O)Cn2cc(CN3C(=O)c4ccc([N+](=O)[O-])cc4C3=O)nn2)cc1 | 106%
O=C1Nc2ccc(Cl)cc2/C1=C/c1ccc(OCc2ccc(F)cc2)cc1 | 97.7%
Cc1cc(=O)n2nc(-c3cn(C)c4ccc(Cl)cc34)sc2n1 | 78.6%
COc1ccc2c(C3=C(c4c[nH]c5ccccc45)C(=O)N(O)C3=O)coc2c1 | 90.3%

Compound | growth
Cn1cc(-c2nn3c(=O)cc(-c4ccccc4)nc3s2)c2cc(F)ccc21 | 15.5%
CC(=O)Nc1ccc(NC(=O)Nc2cccc(-c3nc(-c4ccc(NC(=O)c5cccnc5)cc4Cl)no3)c2)cc1C(F)(F)F | -64.9% (active)
CCN(CC)CCN1C(=O)c2c(c3c4cc(Br)ccc4[nH]c3c3ccc4ccccc4c23)C1=O | -65.8% (active)
COc1ccc(-c2cc(-c3ccc(Cl)cc3)nc3nc(N)nn23)cc1 | 107%
C[C@@H]1C[C@H]2C(=O)OCC(NC(=O)[C@H](Cc3cc(F)cc(F)c3)NC(=O)Nc3ccc(Cl)cc3F)C(=O)N3CCC[C@H]3C(=O)N3CCCC[C@H]3C(=O)N[C@@H](C)C(=O)N2C1 (stereo not given in full) | 14.8%
COc1ccc(C(=O)n2cc(C=O)c3ccccc32)cc1 | 110%
C#C[C@]1(O)CC[C@H]2[C@@H]3CC=C4c5sc(Nc6cccc(C)n6)nc5CC[C@]4(C)[C@H]3CC[C@@]21C | 4.46% (active)
COc1cc(/C=N/n2cnc3oc(-c4ccccc4)cc3c2=N)cc(CN2CCOCC2)c1O | 89.8%
CS(=O)c1nccc(-c2c(-c3ccc(F)c(OCc4ccc(F)cc4)c3)nc3sccn23)n1 (stereo not given) | 35.6%
Oc1ccc(CSc2nnc(-c3ccc(Br)cc3)n2-c2ccccc2)c2cccnc12 | 7.57% (active)
Cc1ccc(-c2cc3nc(C(Cl)Cl)nc(-c4ccccc4)n3n2)cc1 | 46.9%
CC(C)=CCc1c2c(c(O)c3c1O[C@]14C(=C[C@@H]5C[C@H]1C(C)(C)O[C@@]4(C/C=C(/C)C(=O)O)C5=O)C3=O)CC(O)C(C)(C)O2 (stereo not given in full) | -33.2% (active)
CCOC(=O)c1c(NC(=O)c2ccc(F)cc2F)sc2c1CCC(=O)C2 | 102%
Cc1csc(Nc2cccc(Nc3nc(C)cs3)c2)n1 | 76.5%
CCN1CCN(c2cc(C(=O)Nc3nc4ccc(Oc5ccnc(C(=O)NC)c5)cc4s3)cc(C(F)(F)F)c2)CC1 | 46.4%
Nc1nc(-c2cccc([N+](=O)[O-])c2)c(N=Nc2cccc(Cl)c2)s1 | 49.5%
COc1cc(-c2noc(C[C@@H](NC(=O)OCc3ccccc3)C(C)C)n2)cc(OC)c1OC | 102%
C=C(C)[C@@H]1CC[C@]2(C)[C@H](CC=C3[C@@H]4CC(C)(C)CC[C@]4(C(=O)NCC#CCN4CCN(C)CC4)CC[C@]32C)[C@@]1(C)CCC#N | 10.7%
Cc1cc(NS(=O)(=O)c2ccc(-c3cnc(C4CC4)o3)cc2)ccc1I | 22.2%
O=S(=O)(Nc1ccc2c(c1)OC(F)(F)O2)c1ccc(-c2cnc(C3CC3)o2)cc1 | 17.3%
